This is an account of results in PubChem BioAssay (Tox21).

Several values for one entry are separate records, joined by “and”; a condition that tells them apart may be missing. Identical values can stand only once. Inconclusive results are not listed. The source holds several records for some structures; these can differ, active in one and inactive in another. Activity calls are given as the source filed them. Unless noted, the call rests on the fitted dose curve; in most records, active means well fitted curve in the direction sought with a large enough effect in the repeat runs; inconclusive means weak or mixed curves; inactive means no such curve, though single readings can be large; an effect the other way counts as inactive or inconclusive.

Assay [1] can be described thus: qHTS assay to identify small molecule antagonists of the sonic hedgehog signaling (Shh) pathway (AID 1259369; calls by dose curve; further: nearly all actives have a fitted effect of over 45% in size; further: potency means the concentration at half of the fitted maximal effect). The essentials: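 For antagonist detection, the reporter line received test compounds together with conditioned medium, incubated 24hr at 37 C, 5% CO2, then luminescence was recorded following 30min room-temperature luciferase reagent incubation.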
The target of assay [2] is Estrogen receptor beta (Homo sapiens) (UniProt Q92731). As to the kind of experiment: qHTS assay to identify small molecule agonists of the estrogen receptor beta (ER-beta) signaling pathway (AID 1259377; active means well fitted activation curve with a large enough effect in the signal ratio in the repeat runs, not every such curve was filed as active; the % refers to the signal ratio). The procedure, abridged:
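Ratiometric beta-lactamase FRET read-out came after 2 h substrate loading at room temperature. It followed 16 h compound treatment at 37C of GripTite HEK293T cells carrying a UAS-bla reporter, plated in 2% charcoal-stripped FBS medium.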

For assay [3] the target is unchanged. The experiment in a line: qHTS assay to identify small molecule antagonists of the estrogen receptor beta (ER-beta) signaling pathway (AID 1259378; active means well fitted inhibition curve with a large enough effect in the signal ratio in the repeat runs, not every such curve was filed as active; the % refers to the signal ratio; further: potency means the concentration at half of the fitted maximal effect). The essentials:
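ER-beta-UAS-bla HEK293T cells in 2% charcoal-stripped FBS medium treated with compound plus 1nM final 17-beta-estradiol for 16 hr at 37C. Beta-lactamase reporter read by FRET substrate fluorescence after 2 hours at room temperature.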

The nature of assay [4]: qHTS assay to identify small molecule agonists of the androgen receptor (AR) signaling pathway in the presence of an antagonist - cell viability counter screen (AID 1259379). Further: nearly all actives have a fitted effect of over 25% in size. Further: potency means the concentration at half of the fitted maximal effect. The essentials: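 Seed MDA-kb2 at 3,000 cells/well; incubate 5 hr, 37C, 0% CO2. Add nilutamide to 3.0uM final, then pin compounds at 15 concentrations. Incubate 16 hr. Add CellTiter-Fluor at 15 hr, read fluorescence after 1 hr.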

Assay [5] in a line: qHTS assay to identify small molecule antagonists of the estrogen receptor beta (ER-beta) signaling pathway - cell viability counter screen (AID 1259382). Further: nearly all actives have a fitted effect of over 55% in size. Further: potency means the concentration at half of the fitted maximal effect. The essentials: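 In this multiplexed counter screen, cells were seeded at 2,000 per well in medium with 2% charcoal-stripped FBS and incubated 6 hr before compound and 1nM final E2 were added. Sixteen hours later, ATP-based luminescence reported viability.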

In assay [6] the target is Estrogen receptor (Homo sapiens) (UniProt P03372). As to the kind of experiment: qHTS assay to identify small molecule agonists of the estrogen receptor alpha (ER-alpha) signaling pathway in the presence of an antagonist (AID 1259383; calls by dose curve; further: top concentration of the series differs between compounds; nearly all actives have a fitted effect of over 15% in size). The procedure, abridged: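 Stably transfected VM7Luc4E2 reporter cells, kept 5 days in charcoal-stripped serum, received ICI-182,780 at 10.0nM final before compound addition. Following 22hr incubation at 37C and 5% CO2, luciferase signal was read by luminescence.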

Assay [7] in a line: qHTS assay to identify small molecule agonists or antagonists of the thyroid stimulating hormone receptor (TSHR) signaling pathway - wild type cell line counter screen (AID 1259384; calls by dose curve). The procedure, abridged:
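Wild-type Hek293 cells, 800/well, 18 h at 37C, then compound with Ro20-1724 for 30 min RT. cAMP by HTRF (cAMP-d2/anti-cAMP cryptate), 1 h RT, fluorescence read. 15 concentrations, triplicates.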

In assay [8] the target is Thyrotropin receptor (Homo sapiens) (UniProt P16473). As to the kind of experiment: qHTS assay to identify small molecule antagonists of the thyroid stimulating hormone receptor (TSHR) signaling pathway (AID 1259385; calls by dose curve; further: nearly all actives have a fitted effect of over 20% in size; further: potency means the concentration at half of the fitted maximal effect). The essentials:
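TSHR-HEK293 cells (800/well) plated 18 h, then compounds with Ro20-1724 and TSH at 1.5 ng/mL final, 30 min at room temperature. cAMP quantified by HTRF (cAMP-d2/anti-cAMP-cryptate, 1 h); 15 concentrations in triplicate.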

A short description of assay [9]: qHTS assay to identify small molecule agonists of the estrogen receptor alpha (ER-alpha) signaling pathway in the presence of an antagonist - cell viability counter screen (AID 1259386).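 Further: series mostly up to about 92 µM; cells exposed to compounds for 22 h at 37 °C before the viability read; nearly all actives have a fitted effect of over 30% in size.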 The essentials: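 Viability counter screen using VM7Luc4E2 (full-length ER-alpha, four ERE-luciferase). The cells were treated with compounds alongside ICI-182,780 10.0nM for 22hr, and live-cell protease fluorescence was quantified with CellTiter-Fluor.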

For assay [10], the target named is Progesterone receptor (Homo sapiens) (UniProt P06401). The experiment in a line: qHTS assay to identify small molecule agonists of the progesterone receptor (PR) signaling pathway (AID 1346784; calls by dose curve; further: nearly all actives have a fitted effect of over 30% in size). The procedure, abridged: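 Agonist qHTS: compounds pinned onto 3,000 PR-UAS-bla HEK 293T cells per well in charcoal-stripped serum medium, 16hr at 37C, then beta-lactamase activity measured by LiveBLAzer FRET fluorescence after 2 hours at room temperature.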

The target is the same in assay [11]. The experiment in a line: qHTS assay to identify small molecule antagonists of the progesterone receptor (PR) signaling pathway (AID 1346795; active means well fitted inhibition curve with a large enough effect in the signal ratio in the repeat runs, not every such curve was filed as active; the % refers to the signal ratio; further: potency means the concentration at half of the fitted maximal effect). The procedure, abridged:
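Antagonist mode with agonist R5020 at 1 nM final and 16 hr incubation at 37C. Reporter was beta-lactamase driven by UAS in HEK293T (PR-UAS-bla), 2% charcoal-stripped serum; signal from LiveBLAzer FRET substrate, 2 hr at room temperature.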

Assay [12] is described as follows: qHTS assay to identify small molecule antagonists of the progesterone receptor (PR) signaling pathway - cell viability counter screen (AID 1346798). Further: nearly all actives have a fitted effect of over 50% in size. Further: potency means the concentration at half of the fitted maximal effect. The essentials: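 Cytotoxicity read as CellTiter-Glo luminescence (30 min, room temperature) in the same wells as the beta-lactamase readout. HEK293T PR-UAS-bla cells in charcoal-stripped 2% FBS received compound and R5020, then 16 h at 37C, 5% CO2.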

Assay [13] can be described thus: qHTS assay to identify small molecule agonists of the progesterone receptor (PR) signaling pathway - cell viability counter screen (AID 1346799; calls by dose curve; further: nearly all actives have a fitted effect of over 45% in size; further: potency means the concentration at half of the fitted maximal effect). The procedure, abridged:
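Cytotoxicity measured by CellTiter-Glo luminescence (30 min, RT) in the same wells as the PR beta-lactamase agonist read. Those HEK293T cells had 16 h compound treatment at 37 C in 2% charcoal-stripped FBS medium.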

A short description of assay [14]: qHTS assay to identify small molecule antagonists of the TGF-beta/Smad signaling pathway - cell viability counter screen (AID 1346824). Further: nearly all actives have a fitted effect of over 50% in size. The essentials: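 SBE-bla HEK 293T cells, incubated overnight, then compound plus 0.25 ng/mL TGF-beta1 (stock added) for 5 hr at 37 C. Viability was read in the same wells by CellTiter-Glo luminescence after 30 min at room temperature.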

Assay [15] in a line: qHTS assay to identify small molecule agonists of the TGF-beta/Smad signaling pathway - cell viability counter screen (AID 1346829). Further: top concentration of the series differs between compounds; nearly all actives have a fitted effect of over 45% in size. The essentials:
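SBE-bla HEK 293T cells plated overnight, compound exposure 5 hr at 37 C. Viability read in the same wells by CellTiter-Glo luminescence after 30 min at room temperature, following the beta-lactamase read.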

The nature of assay [16]: qHTS assay to identify small molecule agonists of the TGF-beta/Smad signaling pathway (AID 1346859; active means well fitted activation curve with a large enough effect in the signal ratio in the repeat runs, not every such curve was filed as active; the % refers to the signal ratio; further: series mostly up to about 77 µM). The procedure, abridged:
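Fluorescence (ex 405 nm; em 460 and 530 nm) was read 2 h after LiveBLAzer FRET substrate at RT. The preceding compound treatment of overnight-plated SBE-bla HEK293T cells lasted 5 h at 37 C.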

In assay [17] the target is Thyrotropin-releasing hormone receptor (Homo sapiens) (UniProt P34981). As to the kind of experiment: qHTS assay to identify small molecule antagonists of the thyrotropin-releasing hormone receptor (TRHR) signaling pathway (AID 1346877; active means well fitted inhibition curve with a large enough effect in the repeat runs, not every such curve was filed as active; further: series mostly up to about 51 µM). The essentials:
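Following an 18 h incubation at 37 °C and a 2 h calcium dye load, TRHR-HEK293 cells were exposed to compound (5 min, room temperature) and challenged with TRH, 1 nM final.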

Assay [18] shares this target. As to the kind of experiment: qHTS assay to identify small molecule agonists of the thyrotropin-releasing hormone receptor (TRHR) signaling pathway (AID 1346891; calls by dose curve; further: series mostly up to about 58 µM). The procedure, abridged: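 Agonist-mode intracellular calcium readout: kinetic fluorescence over 3 min at 1 s intervals after compound addition to TRHR-HEK293 cells (18 h seeded, 2 h dye-loaded at 37 C). Fifteen concentrations, triplicates.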

A short description of assay [19]: qHTS assay to identify small molecule agonists of the estrogen receptor beta (ER-beta) signaling pathway - cell viability counter screen (AID 1259380). Further: nearly all actives have a fitted effect of over 30% in size. The essentials: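 CellTiter-Glo read, 30 min RT, same wells as bla assay; cells ER-beta-UAS-bla HEK293T; 16 hr compound, 37C; medium 2% charcoal-stripped FBS.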
Assay [20] has as its target Androgen receptor (Homo sapiens) (UniProt P10275). As to the kind of experiment: qHTS assay to identify small molecule agonists of the androgen receptor (AR) signaling pathway in the presence of an antagonist (AID 1259381; calls by dose curve; further: nearly all actives have a fitted effect of over 15% in size). The essentials: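 Test compounds at 15 concentrations were incubated for 16hr with MDA-kb2 reporter cells in presence of 3.0uM nilutamide (final). Signal: ONE-Glo luciferase luminescence.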

Chain of Estrogen receptor beta (Homo sapiens) (Q92731 whole entry, looked up): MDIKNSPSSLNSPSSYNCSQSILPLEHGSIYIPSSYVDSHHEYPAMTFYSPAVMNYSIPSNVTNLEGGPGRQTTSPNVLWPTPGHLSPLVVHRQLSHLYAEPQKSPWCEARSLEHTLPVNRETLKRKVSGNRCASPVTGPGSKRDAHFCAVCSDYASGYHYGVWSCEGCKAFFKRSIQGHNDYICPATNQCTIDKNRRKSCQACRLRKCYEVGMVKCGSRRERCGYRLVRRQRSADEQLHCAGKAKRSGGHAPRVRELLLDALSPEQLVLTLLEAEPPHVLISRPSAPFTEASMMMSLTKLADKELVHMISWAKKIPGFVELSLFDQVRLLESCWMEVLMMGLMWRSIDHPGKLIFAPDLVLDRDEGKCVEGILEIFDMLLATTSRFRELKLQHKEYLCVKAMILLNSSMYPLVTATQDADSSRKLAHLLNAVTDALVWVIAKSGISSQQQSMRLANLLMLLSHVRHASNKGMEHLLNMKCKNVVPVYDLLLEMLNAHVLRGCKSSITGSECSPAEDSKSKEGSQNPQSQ
Chain of Thyrotropin receptor (Homo sapiens) (P16473 whole entry, looked up): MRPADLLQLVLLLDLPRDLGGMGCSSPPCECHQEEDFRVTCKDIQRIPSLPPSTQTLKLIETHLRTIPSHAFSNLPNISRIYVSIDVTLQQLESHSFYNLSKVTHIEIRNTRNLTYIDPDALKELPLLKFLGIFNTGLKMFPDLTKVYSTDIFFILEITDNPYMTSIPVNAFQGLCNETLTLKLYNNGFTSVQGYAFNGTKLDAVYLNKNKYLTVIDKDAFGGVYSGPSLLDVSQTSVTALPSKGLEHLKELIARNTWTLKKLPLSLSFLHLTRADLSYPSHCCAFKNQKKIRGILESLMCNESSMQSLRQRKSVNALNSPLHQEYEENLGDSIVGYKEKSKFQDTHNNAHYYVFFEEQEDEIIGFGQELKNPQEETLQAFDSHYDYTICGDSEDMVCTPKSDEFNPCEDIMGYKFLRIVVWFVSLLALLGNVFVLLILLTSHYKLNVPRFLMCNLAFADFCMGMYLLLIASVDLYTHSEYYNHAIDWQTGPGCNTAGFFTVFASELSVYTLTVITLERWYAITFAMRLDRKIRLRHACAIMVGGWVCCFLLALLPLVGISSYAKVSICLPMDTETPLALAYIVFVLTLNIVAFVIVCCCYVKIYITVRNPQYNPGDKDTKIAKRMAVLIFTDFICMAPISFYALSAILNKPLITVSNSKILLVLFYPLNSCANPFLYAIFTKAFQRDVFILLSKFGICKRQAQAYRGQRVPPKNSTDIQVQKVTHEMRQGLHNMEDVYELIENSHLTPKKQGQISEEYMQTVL
Chain of Estrogen receptor (Homo sapiens) (P03372 whole entry, looked up): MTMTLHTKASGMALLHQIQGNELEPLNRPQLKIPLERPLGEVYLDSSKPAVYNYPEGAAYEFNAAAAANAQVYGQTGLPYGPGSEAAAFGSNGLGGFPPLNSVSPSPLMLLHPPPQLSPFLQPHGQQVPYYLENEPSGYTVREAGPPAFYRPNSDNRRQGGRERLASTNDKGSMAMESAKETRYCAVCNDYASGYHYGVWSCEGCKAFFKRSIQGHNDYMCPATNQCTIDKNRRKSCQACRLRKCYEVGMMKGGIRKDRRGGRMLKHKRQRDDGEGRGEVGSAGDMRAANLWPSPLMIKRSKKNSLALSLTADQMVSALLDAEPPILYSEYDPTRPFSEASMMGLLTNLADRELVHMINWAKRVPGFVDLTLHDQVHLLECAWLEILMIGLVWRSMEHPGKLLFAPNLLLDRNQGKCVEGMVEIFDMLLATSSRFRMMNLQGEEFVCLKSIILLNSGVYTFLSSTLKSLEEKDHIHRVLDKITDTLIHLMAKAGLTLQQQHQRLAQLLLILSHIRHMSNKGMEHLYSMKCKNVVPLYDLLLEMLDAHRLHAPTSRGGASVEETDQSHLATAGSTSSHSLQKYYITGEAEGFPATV
Chain of Progesterone receptor (Homo sapiens) (P06401 whole entry, looked up): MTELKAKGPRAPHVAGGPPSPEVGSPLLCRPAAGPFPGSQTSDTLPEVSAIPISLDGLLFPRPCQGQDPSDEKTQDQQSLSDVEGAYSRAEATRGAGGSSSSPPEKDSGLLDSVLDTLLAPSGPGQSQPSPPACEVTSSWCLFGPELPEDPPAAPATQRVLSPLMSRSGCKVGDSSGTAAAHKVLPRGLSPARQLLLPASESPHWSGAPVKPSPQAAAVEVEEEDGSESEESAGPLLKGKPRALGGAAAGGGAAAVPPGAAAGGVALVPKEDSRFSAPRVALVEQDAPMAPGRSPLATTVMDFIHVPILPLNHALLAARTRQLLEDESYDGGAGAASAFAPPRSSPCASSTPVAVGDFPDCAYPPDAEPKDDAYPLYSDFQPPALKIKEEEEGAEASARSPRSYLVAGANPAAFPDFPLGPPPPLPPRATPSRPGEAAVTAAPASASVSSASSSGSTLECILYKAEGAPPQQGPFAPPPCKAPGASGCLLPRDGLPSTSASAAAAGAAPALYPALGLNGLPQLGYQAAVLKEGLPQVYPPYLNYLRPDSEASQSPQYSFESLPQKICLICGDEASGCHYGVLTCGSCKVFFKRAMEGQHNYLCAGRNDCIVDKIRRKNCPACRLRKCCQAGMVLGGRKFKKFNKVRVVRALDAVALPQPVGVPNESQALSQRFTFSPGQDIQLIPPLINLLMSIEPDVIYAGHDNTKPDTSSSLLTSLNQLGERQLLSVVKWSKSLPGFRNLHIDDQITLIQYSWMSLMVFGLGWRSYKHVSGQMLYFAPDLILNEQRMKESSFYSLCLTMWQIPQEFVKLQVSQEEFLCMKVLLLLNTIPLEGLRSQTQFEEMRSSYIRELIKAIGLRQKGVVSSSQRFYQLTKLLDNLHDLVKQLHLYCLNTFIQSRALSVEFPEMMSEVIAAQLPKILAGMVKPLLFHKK
Chain of Thyrotropin-releasing hormone receptor (Homo sapiens) (P34981 whole entry, looked up): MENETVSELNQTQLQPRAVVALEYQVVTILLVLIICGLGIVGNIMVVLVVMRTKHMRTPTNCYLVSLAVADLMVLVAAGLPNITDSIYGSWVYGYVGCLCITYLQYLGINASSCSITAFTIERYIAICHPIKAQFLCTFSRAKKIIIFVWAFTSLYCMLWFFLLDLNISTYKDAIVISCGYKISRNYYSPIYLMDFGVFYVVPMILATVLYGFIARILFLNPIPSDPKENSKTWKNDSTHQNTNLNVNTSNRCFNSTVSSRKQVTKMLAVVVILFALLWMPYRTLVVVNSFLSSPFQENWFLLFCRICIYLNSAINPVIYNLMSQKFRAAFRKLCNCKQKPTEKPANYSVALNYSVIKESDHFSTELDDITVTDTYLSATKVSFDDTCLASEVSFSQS
Chain of Androgen receptor (Homo sapiens) (P10275 whole entry, looked up): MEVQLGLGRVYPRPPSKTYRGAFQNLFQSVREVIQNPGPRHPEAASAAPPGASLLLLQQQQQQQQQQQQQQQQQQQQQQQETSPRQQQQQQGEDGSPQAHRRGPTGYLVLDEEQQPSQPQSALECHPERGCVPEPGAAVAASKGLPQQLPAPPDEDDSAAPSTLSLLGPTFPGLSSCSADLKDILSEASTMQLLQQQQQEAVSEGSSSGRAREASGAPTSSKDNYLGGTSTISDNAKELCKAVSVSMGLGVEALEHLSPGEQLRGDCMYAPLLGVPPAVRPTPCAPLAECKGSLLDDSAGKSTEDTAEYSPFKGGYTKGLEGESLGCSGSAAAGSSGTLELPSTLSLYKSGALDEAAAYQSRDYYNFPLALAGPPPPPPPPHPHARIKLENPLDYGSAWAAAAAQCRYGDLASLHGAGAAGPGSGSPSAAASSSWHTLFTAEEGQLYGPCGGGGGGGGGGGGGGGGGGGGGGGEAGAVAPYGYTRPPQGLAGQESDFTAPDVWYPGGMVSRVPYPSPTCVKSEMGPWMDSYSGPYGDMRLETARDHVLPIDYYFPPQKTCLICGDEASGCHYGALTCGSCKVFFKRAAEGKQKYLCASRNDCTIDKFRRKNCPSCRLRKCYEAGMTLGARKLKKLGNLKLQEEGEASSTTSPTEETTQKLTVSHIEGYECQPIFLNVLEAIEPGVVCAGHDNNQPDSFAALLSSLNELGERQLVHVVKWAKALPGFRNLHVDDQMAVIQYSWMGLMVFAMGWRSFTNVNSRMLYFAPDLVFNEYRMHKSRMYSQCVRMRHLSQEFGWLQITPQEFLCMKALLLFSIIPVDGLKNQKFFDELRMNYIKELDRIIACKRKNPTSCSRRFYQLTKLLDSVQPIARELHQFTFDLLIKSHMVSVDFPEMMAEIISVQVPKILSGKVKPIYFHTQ

As for `CC(C)=CCCC(C)CCO` (stereo not drawn), the Potency result in [1], in [2], in assay [3], in assay [4], in assay [5] and in assay [6] was “inactive” throughout. Further, the Potency entry in assay [8], in assay [9], in assay [10], in [11], in assay [12] and in assay [13] was “inactive” in each case. Moreover, the Potency result in assay [14], in [15], in assay [17] and in [18] was “inactive” each time. For the same molecule, the call in assay [7] and in assay [16] was inactive.

As for `CN(C)CCC=C1c2ccccc2CCc2ccccc21`, the Potency is 2.73 µM (active) and 9.69 µM (active) and 7.5 µM (active) in assay [1]; 68.6 µM (active) in assay [3]; 15.4 µM (active) and 13.7 µM (active) and 26.6 µM (active) in assay [5]; 68.6 µM (active) and 26.6 µM (active) in assay [8]; 54.5 µM (active) in assay [11]; 61.1 µM (active) and 30.6 µM (active) and 16.8 µM (active) in assay [12]. Also, the Potency in [13] is 54.5 µM (active) and 15.4 µM (active) and 16.8 µM (active). The Potency result in assay [2], in assay [4], in assay [6], in [9], in [10] and in [14] was “inactive” in each case. Besides, the Potency entry in assay [15], in assay [17] and in assay [18] was “inactive” each time. Further, the call in assay [7] and in assay [16] was inactive.

For the molecule `CC(=O)O[C@]1(C(C)=O)CC[C@H]2[C@@H]3C=C(Cl)C4=CC(=O)[C@@H]5C[C@@H]5[C@]4(C)[C@H]3CC[C@@]21C`, the Potency was 4.32 µM (active) and 27.3 µM (active) and inactive in assay [1]; 54.5 µM (active) in assay [3]. Also, the Potency result in [2], in assay [4], in assay [5], in assay [8], in assay [9] and in assay [12] was “inactive” throughout. Besides, the Potency result in [14] and in assay [15] was “inactive” throughout. The call in assay [7] was inactive.

Turning to `COc1ccccc1/C=C/C=O`, the Potency was 35.3 µM (active) and inactive in [1]; 55.9 µM (active) and 54.5 µM (active) in assay [3]. The Potency result in assay [2], in assay [5], in assay [6], in assay [8], in assay [9] and in assay [10] was “inactive” throughout. For the same molecule, the Potency entry in assay [11], in assay [12], in [14] and in [15] was “inactive” throughout. The outcome in [7] and in assay [16] was inactive.

For the molecule `Cc1ccc(C)c(O)c1C`, the Potency entry in assay [1], in [4], in [19], in [5], in assay [6] and in [8] was “inactive” in each case. The Potency entry in assay [9], in assay [10], in assay [11], in assay [12], in assay [13] and in assay [14] was “inactive” throughout. For the same molecule, the Potency result in assay [15], in assay [17] and in [18] was “inactive” throughout. In addition, the result in assay [20], in assay [7] and in [16] was inactive.

For the molecule `c1cc(-c2ccncc2)ccn1`, the Potency entry in assay [1], in assay [2], in [3], in assay [4], in assay [5] and in assay [6] was “inactive” each time. Besides, the Potency entry in assay [8], in [9], in [10], in [11], in [12] and in assay [13] was “inactive” each time. The Potency entry in assay [14], in assay [15], in assay [17] and in assay [18] was “inactive” in each case. The molecule was called inactive in [7] and in assay [16].

Regarding `CCCCC/C=C/C=C/C=O`, the Potency entry in assay [1] is “inactive and 34.4 µM (active)”; in assay [4], 68 µM (active) and inactive. For the same molecule, the Potency entry in assay [2], in assay [3], in [5], in assay [8], in [9] and in [10] was “inactive” throughout. Besides, the Potency entry in assay [11], in assay [12], in [14], in assay [15], in [17] and in [18] was “inactive” throughout. In addition, the molecule was classed as inactive in assay [7] and in assay [16].

Take `O=c1oc(=O)c2cc3c(=O)oc(=O)c3cc12`: the Potency entry in [1], in assay [2], in assay [3], in [4], in [5] and in [9] was “inactive” in each case. The Potency entry in assay [10], in assay [11], in [12], in assay [13], in assay [14] and in [15] was “inactive” each time. In addition, the Potency entry in [17] and in assay [18] was “inactive” in each case. For the same molecule, the molecule was classed as inactive in assay [16].
